Screening results as filed in PubChem BioAssay.
GLS inhibitor – blocks human kidney-isoform glutaminase activity | O94925 | GLS enzymatic activity, qHTS titration | Potency, µM (series often up to 45.5 µM), actives largely listed as inhibitors | 410,000 compounds, 0.21% hits | AID 624170
Target sequence (O94925 whole entry, looked up, canonical isoform): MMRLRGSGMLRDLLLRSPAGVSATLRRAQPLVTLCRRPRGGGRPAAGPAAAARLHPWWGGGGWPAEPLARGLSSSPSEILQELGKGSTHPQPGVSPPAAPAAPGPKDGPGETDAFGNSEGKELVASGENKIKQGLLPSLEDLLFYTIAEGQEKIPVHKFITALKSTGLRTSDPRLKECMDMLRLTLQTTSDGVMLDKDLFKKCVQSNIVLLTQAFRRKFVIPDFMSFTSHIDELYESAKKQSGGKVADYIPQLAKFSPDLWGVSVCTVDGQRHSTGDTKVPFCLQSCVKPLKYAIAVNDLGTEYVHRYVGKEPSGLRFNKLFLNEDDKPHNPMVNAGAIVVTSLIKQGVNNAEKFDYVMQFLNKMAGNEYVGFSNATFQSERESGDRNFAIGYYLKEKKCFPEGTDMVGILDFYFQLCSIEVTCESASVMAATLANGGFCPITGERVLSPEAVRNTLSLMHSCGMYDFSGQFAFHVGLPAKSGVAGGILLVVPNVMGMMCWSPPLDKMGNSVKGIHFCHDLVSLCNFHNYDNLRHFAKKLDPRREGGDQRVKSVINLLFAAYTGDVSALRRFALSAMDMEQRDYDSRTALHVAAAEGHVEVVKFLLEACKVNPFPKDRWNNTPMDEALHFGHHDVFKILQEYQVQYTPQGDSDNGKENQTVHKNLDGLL
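Enzyme dispensed in phosphate buffer (45 mM, pH 8.2, 0.02% Tween-20), compounds pinned in, then 1 mM L-glutamine solution and the glutamate oxidase–HRP–Amplex Red mix added; fluorescence read immediately and again after 30 min at room temperature.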
BRCA1 expr act – activators of BRCA1 expression. Potency, µM (titrated, usually from 46.1 µM), most hits filed as activators. MCF7-BRCA1-FFLuc reporter, luminescence, 48 h; response scale: scaled: vehicle 0%, 10 µM genistein 100%. AID 624202. 380,000 compounds, 1.1% hits; further: nearly all actives have a fitted effect of over 80% in size
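Reporter cells (MCF7, BRCA1 promoter-firefly luciferase) received library compounds across a concentration series for 48 h. End-point luminescence was measured and concentration-effect curves derived after normalization.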
N370S GC mod – inhibitors or activators of N370S glucocerebrosidase for Gaucher disease. N370S GC spleen homogenate, 4MU-glucoside fluorescence. Potency, µM (top dose mostly 59.4 µM), usual class: inhibitors. 330,000 compounds, 0.092% hits
TCR act – activators of T cell receptors; AID 504894; 330,000 tested, under 10 active; Potency, µM (top dose mostly 9.22 µM), most hits filed as activators; primary human leukocytes, anti-CD3, IL-2 HTRF, 48 h
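TCR engagement came from a-CD3 beads alone, with compounds added to primary human leukocytes for 48 hr. Secreted IL-2 bridged europium cryptate- and d2-labelled anti-IL-2 antibodies, giving FRET emission at 665nm after 320nm excitation.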
p53 reactivation – mutant p53 re-activation in reporter cells | H1299 p53-A138V BP100-luciferase reporter, luminescence, 24 h | 320,000 compounds, 0.063% hits | Potency, µM (doses to about 92.2 µM), hits mostly activators | AID 504706; further: nearly all actives have a fitted effect of over 45% in size
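p53-null H1299 cells stably carrying temperature-sensitive p53-A138V and a BP100-luciferase reporter were pinned with compounds (4-point, 1:5 series) and held 24 hrs at 37 deg C. Luminescence was read 10 min after detection reagent.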
TSHR antag – antagonists of human thyroid stimulating hormone receptor | TSHR-expressing cells, TSH-stimulated cAMP HTRF, 2 h; stronger effect = lower value | activity change, negative = inhibition, % at 11.5 µM | P16473 | 330,000 compounds, 0.2% hits;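 active means activity change below a set negative limit, meaning inhibition stronger than a set level, cut at about -70% in these data; inconclusive means activity change between two set negative limits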
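TSHR-expressing cells, 200/well, pre-treated with compound, then stimulated with EC80 TSH (4nM final) for 2 hours at 37 deg C. cAMP measured by competitive HTRF: anti-cAMP cryptate antibody in lysis buffer plus cAMP-d2, read after 30 minutes at room temperature.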
Numbers stand for hits; - = inactive; ? = inconclusive; . = no result shown; [ ] = dose if it differs, or a comment. Shown are actives, neighbours in structure and some others; about 1.4% of the full set was active somewhere. Unless noted, the call rests on the fitted dose curve; in most records, active means well fitted curve in the direction sought with a large enough effect; inconclusive means small, poorly fitted or top-dose-only effect, or another doubt; inactive means no such curve, though single readings can be large; an effect the other way counts as inactive or inconclusive.

SMILES | GLS inhibitor | BRCA1 expr act | N370S GC mod | TCR act | p53 reactivation | TSHR antag
COc1ccc(C(=O)Cc2ccc(F)cc2)c(OC)c1 | - | ? | - | - | ? | -
CN(C)c1ccc(NC(=O)COC(=O)CNC(=O)c2cccs2)cc1 | - | - | . | - | - | -
Oc1cccc(Nc2nc(-c3ccccc3Cl)nc3ccccc23)c1 | - | - | 1µM | - | - | -
CN(C)c1ccc(C=Cc2cnccn2)cc1 | - | ? | . | - | . | .
Cn1c(=NC(=O)CCS(=O)(=O)c2ccccc2)sc2cc(F)ccc21 | - | - | - | - | - | -
CC(CNC(=O)c1cnn(-c2ccc(F)cc2)c1-n1cccc1)c1ccccc1 (stereo not drawn) | - | - | . | . | . | .
O=C(NCCc1nc2ccccc2n1CCCOc1ccccc1)C1CCCCC1 | . | - | . | . | . | .
CCOc1ncccc1C(=O)NCc1ccccc1F | - | - | - | - | - | -
CC(C)(C)OC(=O)NCCCC1=CC2=CC(=O)C(C)(OC(=O)c3cnc4ccccc4n3)C(=O)C2=CO1 (stereo not drawn) | . | . | - | . | . | .
CC(=O)Nc1cnc(-c2cc(C)c(O)c(C)c2)cn1 | - | 8.91µM | . | . | . | .
CCCCCCCOc1ccc(CC(=O)NO)cc1 | . | - | . | . | . | .
O=C(NCCc1ccc(Cl)cc1)c1ccc(Br)s1 | - | 3.55µM | - | - | ? | -
COc1ccc(NC(=S)Nc2ccccn2)c(OC)c1 | - | 5.62µM | - | - | ? | -
CCCCOC(=O)Nc1ccc(N2CCOCC2)cc1 | - | 4.47µM | - | - | ? | -
O=C(NCCCc1ccccc1)c1ccc(F)cc1 | - | 7.1µM | - | . | - | -
CCOC(=O)Cc1c(C)nc2c(-c3cccc(Br)c3)cnn2c1C | - | - | - | - | - | -
Oc1ccc(Br)cc1C1C=C(c2ccc3c(c2)OCO3)NC(c2c(F)cccc2Cl)N1 (stereo not drawn) | . | - | . | . | . | .
CC(C)C[C@H](N)C(=O)N[C@H](C(=O)N[C@@H](CCCN=C(N)N)C(=O)N[C@H](CS)C(=O)NCC(=O)N[C@@H](CCCCN)C(=O)N[C@@H](Cc1cnc[nH]1)C(=O)N[C@@H](CO)C(=O)N[C@@H](CCCN=C(N)N)C(=O)O)C(C)C | . | . | - | . | . | .
CC(=O)Nc1cccc(NC(=O)c2ccc(COc3ccccc3)cc2)c1 | - | 2.2µM | - | - | ? | -
Cc1cc(C(=O)CSc2nnc(N)s2)c(C)n1C1CC1 | - | 7.94µM | - | - | - | -
C/C=C\C1=C(CO)C(=O)[C@@H]2OC2C1=O (stereo partly drawn) | . | . | -[12.8 µM] | . | . | .
O=C(CC(NC(=O)c1ccccc1)c1ccccc1)OCc1nc(-c2cccc(Cl)c2)no1 (stereo not drawn) | . | - | . | . | . | .
CC[C@@H]1OC(=O)C[C@H](O)[C@@H](C)[C@@H](O[C@H]2O[C@@H](C)[C@H](O[C@@H]3C[C@](C)(O)[C@H](O)[C@@H](C)O3)[C@@H](N(C)C)[C@@H]2O)[C@@H](C=O)C[C@@H](C)C(=O)/C=C/C(C)=C[C@@H]1CO[C@H]1O[C@@H](C)[C@H](O)[C@H](OC)[C@@H]1OC | - | . | . | . | . | .
Brc1cccc[n+]1Cc1ccc(C[n+]2ccccc2Br)cc1 | . | - | . | . | . | .
O=C(Nc1ccc(Cl)cc1)N1CC=CCC1 | - | 7.9µM | - | - | ? | -
SMILES | GLS inhibitor | BRCA1 expr act | N370S GC mod | TCR act | p53 reactivation | TSHR antag
Cn1c(COc2ccccc2Br)nc2ccccc21 | - | 6.3µM | - | - | - | -
c1ccc(CN2CCC(Nc3nc(-c4cccs4)nc4ccccc34)CC2)cc1 | - | - | 10µM | - | - | -
CSc1ccccc1OCc1cc(C(=O)N[C@H]2CCCCNC2=O)no1 | - | 11.2µM | - | - | - | -
CCC(=O)Nc1ccccc1C(=O)OCC(=O)c1ccc2ccccc2c1 | - | - | - | - | - | -
CCN1CCN(C2=C(NS(=O)(=O)c3ccc(C)cc3)C(=O)c3ccccc3C2=O)CC1 | - | - | - | - | - | -79.4
COC(=O)Cc1ccc2sc(-c3ccccc3)nc2c1 | - | 7.08µM | - | - | ? | -
Clc1ccc(CCNc2ncnc3nc[nH]c23)cc1 | - | ? | - | - | - | ?
CC1CCc2nc3sc4c(c3c(N)c2C1)CCCC4 (stereo not drawn) | - | ? | ? | - | ? | -
CN(C)c1c2ccccc2nc2c(F)c(F)c(F)c(F)c12 | - | - | - | - | - | -
CCC1CCc2sc(C(=O)OCC(=O)N(CCOC)c3c(N)n(Cc4ccccc4)c(=O)[nH]c3=O)cc2C1 (stereo not drawn) | - | - | - | - | - | -
O=[N+]([O-])c1cc(/C=N/N2CCCCC2)ccc1Cl | - | 11.2µM | - | - | ? | -
CCN(CC)c1ccc(-c2nnc(SCC(=O)NCc3ccco3)n2C)cc1 | . | - | . | . | . | .
CCc1ccc(NCc2cc3cc(OC)c(OC)cc3n(CC(=O)Nc3cc(C)ccc3C)c2=O)cc1 | 11.2µM | - | . | . | . | .
COc1ccc(NC(=O)COc2cccnc2[N+](=O)[O-])cc1OC | - | - | - | . | - | -
CC(=O)Nc1ccccc1-c1nnn(CC(=O)Nc2ccc3c(c2)OCCO3)n1 | - | - | - | - | - | -
CC1CCCCN1c1ccc(N)cc1C(N)=O (stereo not drawn) | 2µM | - | - | - | - | -
NC(=O)c1c(NC(=O)c2noc3c2CCCC3)sc2c1CCCC2 | - | . | . | . | . | .
COc1ccc(N2CCN(CCCNC(=O)c3c(C)nn(-c4ccc(F)cc4)c3-n3cccc3)CC2)cc1 | - | - | . | . | . | .
Cc1nn(C)c(C)c1CNC(=O)Nc1cccc(Cl)c1 | - | 3.98µM | - | - | ? | -
c1ccc(CSc2ccc(-c3ccco3)nn2)cc1 | - | 3.16µM | - | - | ? | -
O=C(N/N=C/c1ccc(O)c(O)c1)c1cc(-c2ccccc2)nc2ccccc12 | 12.6µM | - | - | . | . | -
Cn1c2ccccc2c2cc(/C=N/NC(=O)c3cc(O)cc(O)c3)ccc21 | 16µM | - | - | - | - | -
O=S(=O)(c1ccc2ccccc2c1)N1CCN(c2nc(-c3ccccc3)nc3ccccc23)CC1 | . | - | . | . | . | .
O=C(Cn1nnc(-c2ccccc2)n1)N1CCCCC1 | - | - | - | - | . | -
O=C(C[n+]1cccc(Br)c1)c1ccc(O)c(O)c1 | . | - | . | . | . | .
SMILES | GLS inhibitor | BRCA1 expr act | N370S GC mod | TCR act | p53 reactivation | TSHR antag
Cc1ccc(S(=O)(=O)Cn2nnnc2C(CC(C)C)N2CCN(C(=O)c3ccco3)CC2)cc1 (stereo not drawn) | - | - | ? | - | - | -
Cc1cc(-n2c(C)cc(C(=O)CSc3nnnn3-c3ccccc3)c2C)no1 | - | - | - | - | - | -
O=C(ONC1=NCCCCC1)c1cccc([N+](=O)[O-])c1 | 22µM | - | - | - | - | -
CCOC(=O)c1ccc(N=c2ssnc2Cl)cc1 | 12.6µM | - | - | - | - | -
CC(C)CCN(Cc1ccco1)S(=O)(=O)c1csc(C(N)=O)c1 | - | - | - | - | - | -
C=C1C=C(C(F)F)n2ncc(C(=O)NC(C)CC)c2N1 (stereo not drawn) | . | - | . | . | . | .
